The values that follow come from PubChem BioAssay (NCI).

Where “and” joins values, the source holds several entries; their conditions need not be identical. Equal values may be shown once. About 83,000 compounds went through this panel and 20% of them were active in at least one assay; those are over-represented in the sample as a whole.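 Growth was measured after 48 h exposure to one concentration of compound in 96-well plates. Values under 10 count as active.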 Calls of active or inactive are those of the source.

This experiment deals with HCT-116 colon. Description: NCI-60 one-dose screen, 48 h (100 = growth as untreated, 0 = no growth, -100 = all killed). To be noted: 10 µM unless noted.
Regarding `CCOC(=O)C1C(C=C(C)C)C1(C)C` (configuration not stated), the growth is 108% (inactive).

On to `O=C/C=C/c1ccco1`, for which the growth is 90% (inactive). Then `Cn1cc(-c2csc(-c3cn(CCCCN4CCOCC4)c4ccc(F)cc34)n2)c2cccnc21`, with 83% (inactive); and `CC(=O)Nc1nc2c(s1)C1=CC[C@H]3[C@@H]4CC[C@H](OC(C)=O)[C@@]4(C)CC[C@@H]3[C@@]1(C)CC2`, with 39.8% (inactive); and `C[C@]12CC[C@H](O)C[C@@H]1CC[C@@H]1[C@@H]2CC[C@]2(C)OC(=O)CC[C@@H]12`, with 88.6% (inactive). Then `C[C@]12CCc3sc(Nc4ccc(O)cc4)nc3C1=CC[C@@H]1[C@@H]2CC[C@]2(C)C(=O)CC[C@@H]12`, with -72.4% (active). Turning to `O=C(O)C(Br)CBr` (configuration not stated), the growth is 94.8% (inactive). In the case of `Cc1cc[c-]cc1.Fc1c[c-]c(-c2ccccn2)c(F)c1.N#CCC[PH+](CCC#N)c1ccccc1.[Pt+2]` it was 19.1% (inactive); in that of `O=P(O)(Nc1ccccc1)Nc1ccccc1`, 89.1% (inactive). Then `Cc1cc(N(CCCl)CCCl)ccc1C=Nc1ccc(-c2csc(-c3ccccc3)n2)cc1`, with 89.8% (inactive); and `Oc1ccccc1C=NCCN=Cc1ccccc1O`, with 94.2% (inactive); and `COC12CC3(C)C(C4=CC(=O)OC4)CCC3(O)C3CCC4=CC(=O)CCC4(CO1)C32` (configuration not stated), with 101% (inactive). Then `CC12CCC3C(CCC4CC(O)CCC43C)C1CCC2=O` (configuration not stated), with 88.6% (inactive); and `COc1cc(-c2ccc(N)c(OC)c2)ccc1N`, with 112% (inactive); and `COc1ccn(C)c(=O)c1C#N`, with 97% (inactive). On to `CCCCCCCCCCCCCCCC[N+](C)(C)Cc1ccccc1`, for which the growth is -53% (active) and -100% (active). Then `Cc1nc2ccccc2c(=O)n1-c1ccccc1F`, with 98.7% (inactive); and `C[C@]12CC[C@H]3[C@@H](C[C@@H]4SC(Nc5ccccc5)=N[C@@]45C/C(=N/O)CC[C@]35C)[C@@H]1CCC2=O`, with 9.01% (active).

For `N#CCN(CC#N)[N+](=O)[O-]`, the growth was 96.8% (inactive).

`O=C(O)c1ccccc1N(CCO)CCCl`: the growth is 95.3% (inactive).

In the case of `O=[N+]([O-])c1cc(Cl)c(Cl)cc1Cl`, the growth is 107% (inactive) and 106% (inactive). In the case of `CN1[C@@H](CC(=O)c2ccccc2)CCC[C@H]1CC(=O)c1ccccc1` it was 101% (inactive); in that of `O=Cc1cn(Cc2ccccc2)c2ccccc12`, 68.4% (inactive); in that of `OCCN=Cc1c[nH]c2ccccc12`, 96.7% (inactive). Regarding `C=CC[PH+](c1ccccc1)c1ccccc1.C=CC[PH+](c1ccccc1)c1ccccc1.[Pt+2].[S-]c1nc2ccccc2[nH]1.[S-]c1nc2ccccc2[nH]1`, the growth is -29.7% (active).

Regarding `O=NN1CCCCC1`, the growth was 108% (inactive). In the case of `COC(=O)C1=CCCN(C)C1` it was 102% (inactive) and 108% (inactive); in that of `CC[C@H](C)[C@H](NC(=O)[C@H]1CCCCN1C)C(=O)N(C)[C@H](C[C@@H](OC(C)=O)c1cccc(C(=O)N[C@@H](Cc2ccccc2)C[C@H](C)C(=O)OC)n1)C(C)C`, -5.08% (active); in that of `CC1(C)CN=C(NN=C(/C=C/c2ccc(C(F)(F)F)cc2)/C=C/c2ccc(C(F)(F)F)cc2)NC1`, -85.8% (active). In the case of `Cc1ccc(P(=O)(O)O)cc1` it was 104% (inactive). In the case of `Nc1ccc2c(c1)Cc1cc(N)ccc1-2` it was 97.9% (inactive); in that of `N#CCCc1ccccc1`, 104% (inactive). Turning to `CNC(=O)O/N=C(\SC)C(=O)N(C)C`, the growth was 105% (inactive). Then `CCC1(CCSC#N)C(=O)NC(=O)NC1=O`, with 94.1% (inactive). In the case of `Oc1ccccc1C=NCCN=Cc1ccccc1O.[Fe]` it was 77% (inactive); in that of `CCCCCCCCCCCCCCCC[N+](C)(C)C`, -72% (active) and 4.21% (active).

Turning to `C[N+]1(C)CCCC1c1cccnc1` (configuration not stated), the growth is 92.5% (inactive).
